The values that follow come from PubChem BioAssay AID771 (SRMLSC, 2007).

Several values for one entry are separate records, joined by “and”; a condition that tells them apart may be missing. Equal entries are not always repeated. Hit rate of the full screen: of about 3,300 compounds, about 55 (2%) were called active.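 How the source made its calls: active means growth inhibition above 90%, meaning viable cell count by imaging cut by more than 90% versus vehicle controls; inactive means growth inhibition below 90%.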 Many of the other results were omitted from the sample, so actives are more common in it than they were. Some compounds were tested as several samples or in several runs, with calls that do not always agree.

The nature of this assay: HT29 colon tumor cell growth inhibition, primary screen, imaging, high content imaging, 48 h, CellTiter-Glo (AID 771).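 On condensed nuclei: condensed means Hoechst nuclear area under control median minus 1.5 SD.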 The conditions noted are these: HCS imaging cell count, at 10 µM, stronger effect = higher value; for condensed nuclei: measured here: percent cells with condensed nuclei. (In general: ATP-based viability assays read luminescence as a measure of living cells.)
[1] abbreviates: measured here: ATP CellTiter-Glo viability inhibition.

On to `CC(NCCc1ccc(O)cc1)C(O)c1ccc(O)cc1` (stereo not drawn), for which the growth inhibition was -16.3% (inactive) and the condensed nuclei came to 2.5%.
On to `CN(C)CC(O)COc1cccc(OCC(O)CN(C)C)c1` (stereo not drawn), for which the growth inhibition was 26.5% (inactive) and the condensed nuclei stood at 1.99%. In addition, the growth inhibition under setting [1] is -7%.
Regarding `Cc1ccc(NC(=O)CSC2=C(C#N)C(c3ccco3)C3=C(CCCC3=O)N2)cc1` (stereo not drawn), the growth inhibition was 18.9% (inactive) and the condensed nuclei is 2.42%. Further, under setting [1], the growth inhibition worked out at -18.4%.
On the same counts, the results for `O=C(O)CC(C(=O)N(c1ccccc1)c1ccccc1)N1CCOCC1` (stereo not drawn) are -4.04% (inactive), 1.81% and -10.5%.
With `COC(=O)Nc1nc2ccc(Sc3ccccc3)cc2[nH]1`, the growth inhibition was 90.4% (active) and the condensed nuclei turned out to be 42%.
Regarding `CCc1ccc(NC(=O)CSC2=C(C#N)C(c3ccco3)C3=C(CCCC3=O)N2)cc1` (stereo not drawn), the growth inhibition was 86.5% (inactive) and the condensed nuclei was 11.8%. Besides, the growth inhibition under setting [1] was 58.1%.
As to `Cc1ccc2[nH]c3c(N4CCOCC4)ncnc3c2c1`, the growth inhibition is 42.1% (inactive) and the condensed nuclei amounted to 0.48%. Besides, the growth inhibition under setting [1] is 15.8%.
With `COc1ccc(C(=O)NCCCCCC(=O)O)cc1OC`, the growth inhibition was 5.72% (inactive) and the condensed nuclei was determined as 1.69%. The growth inhibition under setting [1] came out at 3.37%.
Regarding `CCC1CC2(C)NC(=O)c3c(sc4c3CC(C)(C)OC4)N2C1=O` (stereo not drawn), the growth inhibition is -1.91% (inactive) and the condensed nuclei is 0.79%. Also, the growth inhibition under setting [1] is -5.72%.
Take `CC(NC(=O)c1ccc(=O)oc1)c1ccccc1` (stereo not drawn): the growth inhibition is 53.4% (inactive) and the condensed nuclei was 5.45%. Under setting [1], the growth inhibition is -2.53%.
For `COC(=O)Nc1nc2ccc(C(=O)c3ccccc3)cc2[nH]1`, the growth inhibition is 86.4% (inactive) and the condensed nuclei was 34.6%.
For the compound `CCCSc1ccc2nc(NC(=O)OC)[nH]c2c1`, the growth inhibition was 90.4% (active) and the condensed nuclei was found to be 33.3%.
On the same counts, the results for `CCN(CC)C(=O)c1ccc(O)c(OC)c1` are -10.4% (inactive) and 2.13%.
In the case of `NC(Cc1ccc(Oc2ccc(O)cc2)cc1)C(=O)O` (stereo not drawn), the growth inhibition was -13.8% (inactive) and the condensed nuclei is 5.21%.
`Cc1cc(CC(=O)O)c(C)cc1CC(=O)O`: the growth inhibition was -42% (inactive) and the condensed nuclei amounted to 2.43%. Under setting [1], the growth inhibition turned out to be -0.43%.
For `CCCCCCn1cc(C(=O)O)c(=O)c2ccccc21` the same measures were -27.6% (inactive), 2.69% and 1.82%.
For `CN1CCN(CCCN2c3ccccc3Sc3ccc(Cl)cc32)CC1`, the growth inhibition is -16.4% (inactive) and the condensed nuclei is 1.86%.
With `Nc1ccc(Cl)cc1/C(=N/O)c1ccccc1`, the growth inhibition is 33.8% (inactive) and the condensed nuclei is 3.59%. Moreover, under setting [1], the growth inhibition turned out to be -14.5%.
Regarding `OCCN1CCN(CCCN2c3ccccc3Sc3ccc(Cl)cc32)CC1`, the growth inhibition was 84.9% (inactive) and the condensed nuclei is 46.7%.
Regarding `CC(NCCC(c1ccccc1)c1ccccc1)c1ccccc1` (stereo not drawn), the growth inhibition was 95.3% (active) and the condensed nuclei was found to be 28.3%.
As for `CNCCCC1c2ccccc2C=Cc2ccccc21`, the growth inhibition was 98% (active) and the condensed nuclei worked out at 25%.
On the same counts, the results for `O=C(O)/C=C/c1ccc(O)c(O)c1` are -1.98% (inactive) and 2.21%.
Take `CC(COc1ccccc1)NC(C)C(O)c1ccc(O)cc1` (stereo not drawn): the growth inhibition is 22.6% (inactive) and the condensed nuclei came out at 2.89%.
For the compound `CN(C)CCCN1c2ccccc2Sc2ccc(C(F)(F)F)cc21`, the growth inhibition was 93.8% (active) and the condensed nuclei stood at 30.8%.
For the compound `CN(C1CCS(=O)(=O)C1)S(=O)(=O)c1cccc2nsnc12` (stereo not drawn), the growth inhibition was -12.3% (inactive) and the condensed nuclei stood at 8.15%. For the same compound, the growth inhibition under setting [1] came to 2.06%.
On to `Cc1cc(=O)oc(C)c1C(=O)N[C@@H]1CCCCNC1=O`, for which the growth inhibition was -26.2% (inactive) and the condensed nuclei turned out to be 2.68%. Moreover, the growth inhibition under setting [1] was -3.89%.
As to `CN1CCN(CCCN2c3ccccc3Sc3ccc(C(F)(F)F)cc32)CC1`, the growth inhibition was 99.7% (active) and the condensed nuclei came to 45.5%.
Take `C=C1[C@@H](C)C2[C@H](Cc3ccccc3)NC(=O)[C@]23OC(=O)CC[C@H](O)CCC[C@H](C)C/C=C/[C@H]3[C@@H]1O` (stereo partly drawn): the growth inhibition was 92.4% (active) and the condensed nuclei worked out at 18.2%.
As to `Fc1ccc2[nH]c3c(N4CCN(c5ccccc5)CC4)ncnc3c2c1`, the growth inhibition was 81.6% (inactive) and the condensed nuclei turned out to be 29.2%. For the same compound, under setting [1], the growth inhibition was 84.2%.
Take `Cc1ccc(C(=O)CSC2=C(C#N)C(c3ccco3)C3=C(CCCC3=O)N2)cc1` (stereo not drawn): the growth inhibition is 86% (inactive) and the condensed nuclei is 6.33%. The growth inhibition under setting [1] is 77.7%.
For `Clc1ccc2[nH]c3c(NCCCN4CCOCC4)ncnc3c2c1` the same measures were 97.5% (active), 33% and 90%.
As to `CNCCC=C1c2ccccc2CCc2ccccc21`, the growth inhibition is 97.6% (active) and the condensed nuclei was 32.9%.
With `Oc1ccccc1-c1nc(NCCN2CCOCC2)c2ccccc2n1`, the growth inhibition was 83.2% (inactive) and the condensed nuclei turned out to be 16.5%. For the same compound, the growth inhibition under setting [1] amounted to 73.4%.
On to `CN(C)CCCN1c2ccccc2Sc2ccccc21`, for which the growth inhibition was 40.7% (inactive) and the condensed nuclei came to 5.02%.
For `CN1CCN(c2ncnc3c2[nH]c2ccc(F)cc23)CC1`, the growth inhibition was 64.5% (inactive) and the condensed nuclei worked out at 2.81%. The growth inhibition under setting [1] was 10%.
For `O=C(NCCN1CCCCC1)/C(=N\O)c1ccccc1`, the growth inhibition was -0.27% (inactive) and the condensed nuclei was determined as 1.08%. Also, the growth inhibition under setting [1] is -18.5%.
Turning to `CCCCCCCCNC(C)C(O)c1ccc(SC(C)C)cc1` (stereo not drawn), the growth inhibition was 99.7% (active) and the condensed nuclei amounted to 50%.
For `CN(C)CCC=C1c2ccccc2CCc2ccccc21` the same measures were 28.2% (inactive) and 6.45%.
In the case of `CCOc1ccc(C2/C(=C(/O)c3ccc(F)cc3)C(=O)C(=O)N2CCCN(C)C)cc1` (stereo not drawn), the growth inhibition is 28.1% (inactive) and the condensed nuclei came out at 5.22%. For the same compound, the growth inhibition under setting [1] was -5.46%.
As for `CCCCOc1cc(C(=O)NCCN(CC)CC)c2ccccc2n1`, the growth inhibition is 2.54% (inactive) and 97.2% (active); the condensed nuclei was 0.87% and 22.7%.
In the case of `COc1ccc(OCC(=O)N2CCN(C(=O)c3cccc4ccccc34)CC2)cc1`, the growth inhibition is -1.2% (inactive) and the condensed nuclei is 2%. Moreover, the growth inhibition under setting [1] is -3.25%.
On the same counts, the results for `CCOc1ccc(-c2nnc3sc(COc4ccccc4)nn23)cc1` are 41.5% (inactive), 2.51% and -17%.
In the case of `OC(CCN1CCCCC1)(c1ccccc1)C1CCCCC1` (stereo not drawn), the growth inhibition was 6.78% (inactive) and the condensed nuclei came to 4.4%.
